Assay results as given in PubChem BioAssay AID463173 (ICCB-Longwood Screening Facility, Harvard Medical School, 2010).
About 1,700 (3.3%) of roughly 52,000 compounds were called active. Rule as the data show it: active = survival mostly below about 52% (no sharp cut-off); inactive = mostly above about 56%. This excerpt belongs to a sample that is enriched for actives.

The molecules below were run on Wild type (assay: S. aureus survival, RN4220 and DeltatarO strains – OD600, teichoic acid synthesis inhibitors, primary screen (AID 463173)). Conditions: S. aureus RN4220 wild type/DeltatarO growth, OD600, 18 h, active compounds read low, screened at 18.75 µg/mL (by protocol).

| SMILES | survival |
| --- | --- |
| O=C(NCc1ccc(F)cc1)c1c2c(nc3ccccc13)C(=O)N(C1CCCCC1)C2 | 99% (inactive) |
| CCOC(=O)c1cc(-c2ccccc2)n(CCC(=O)NCCc2ccc(C)cc2)c1C | 73% (inactive) |
| COc1cc(Cl)c(C)cc1NC(=O)c1nn(C)c2c1CSc1ccccc1-2 | 85% (inactive) |
| O=C(Oc1ccccc1-c1nc(-c2ccccc2)no1)c1ccccc1 | 100% (inactive) |
| COc1cccc(NC(=O)Cn2c(=O)n(Cc3ccc4c(c3)OCO4)c(=O)c3oc4ccccc4c32)c1 | 80% (inactive) |
| Cc1cc(C)cc(NS(=O)(=O)c2ccc3[nH]cc(C(=O)NCc4ccccc4Cl)c(=O)c3c2)c1 | 111% (inactive) |
| COc1ccc(CNC(=O)C(C(C)C)N2Cc3ccccc3C2=O)cc1 (configuration not stated) | -6% (active) |
| O=C(CSc1nc2ncccc2o1)Nc1ccc(Cl)cc1F | 81% (inactive) |
| COc1ccc(-c2nc(SCC(=O)Nc3ccccc3)c(-c3ccc(F)cc3)[nH]2)cc1OC | 58% (inactive) |
| COc1ccc(-c2cc(C(=O)Nc3c(C)n(C)n(-c4ccccc4)c3=O)no2)cc1 | 73% (inactive) |
| CCCCN(CC)CCNC(=O)c1cc2c(-c3ccc(Cl)cc3)nn(C)c2s1 | 5% (active) |
| Cc1ccc(-n2ncc3c(N(CCO)Cc4ccccc4)ncnc32)cc1 | 0% (active) |
| COc1cc(OC)c(NC(=O)CC(c2cccs2)N2Cc3ccccc3C2=O)cc1Cl (configuration not stated) | 101% (inactive) |
| COc1cccc(-c2cn3ncsc3n2)c1 | 80% (inactive) |
| O=C(Nc1cccc(C(=O)N2CCCCC2)c1)c1nsc2ccccc12 | 65% (inactive) |
| COc1ccccc1NC(=O)c1cn(-c2ccccc2)nc1-c1ccccc1 | 81% (inactive) |
| COc1cc(Nc2nc3ccc(Cl)cc3nc2-n2nc(C)cc2C)cc(OC)c1 | 93% (inactive) |
| COC(=O)c1ccc(Cn2c(SCC(=O)N(C)c3ccccc3)nc3ccccc32)cc1 | 75% (inactive) |
| Cc1ccc(CCNC(=O)CCSCc2ccccc2F)cc1 | -6% (active) |
| CCS(=O)(=O)c1nnnn1-c1ccccc1 | 1% (active) |
| CN(C)c1oc(/C=C/c2ccc(F)cc2)nc1C#N | 87% (inactive) |
| CN(Cc1ccccc1)C(C(=O)NC1CCCCC1)c1ccc(Cl)cc1 (configuration not stated) | 74% (inactive) |
| O=C(/C=C/c1cn(CC(O)CN2CCCCCC2)c2ccccc12)c1ccc(Br)cc1 (configuration not stated) | 14% (active) |
| CN(C)CCCNC(=O)C(=O)NCC(c1ccc2c(c1)OCO2)N1CCOCC1 (configuration not stated) | 124% (inactive) |

| SMILES | survival |
| --- | --- |
| Cc1ccc(S(=O)(=O)NCC2CCC(C(=O)NCc3ccc(F)cc3)CC2)cc1 (configuration not stated) | 75% (inactive) |
| Cc1ccc(-n2ncc3c(N(CC(C)C)CC(C)C)ncnc32)c(C)c1 | 71% (inactive) |
| Cc1cccc(CNC(=O)Cn2c(-c3cccs3)cc3ccccc32)c1 | 135% (inactive) |
| Cc1cn2c(=O)cc(COC(=O)c3ccc(NC(=O)c4ccc(F)cc4)cc3)nc2s1 | 70% (inactive) |
| CC(C)OCCCNC(=O)C(=O)Nc1ccc2nc3n(c(=O)c2c1)CCCCC3 | 99% (inactive) |
| CCOc1ccc(-c2cn3c(n2)sc2cc(C(=O)NCCCc4ccccc4)ccc23)cc1 | 96% (inactive) |
| Cc1ccc(NC(=O)c2c(NC(=O)c3ccccc3)sc3c2CCC3)cc1 | 79% (inactive) |
| COc1ccc(CN2C(=O)N(c3cccc(C)c3)C(=O)C2CC(=O)Nc2ccc(F)cc2)cc1OC (configuration not stated) | 73% (inactive) |
| O=C1N/C(=N\S(=O)(=O)Cc2ccccc2)S/C1=C\c1ccco1 | 106% (inactive) |
| COc1cc(-c2noc(CCC(=O)Nc3cc(C)ccc3C)n2)cc(OC)c1OC | 82% (inactive) |
| CCN1CCN(c2cc(C)c3cc(NC(=O)c4cccc(Cl)c4)ccc3n2)CC1 | 57% (inactive) |
| O=C(CSc1nc2ccccc2c(=O)n1-c1ccccc1)N1CCOCC1 | 104% (inactive) |
| O=S(=O)(Nc1cccc(-c2ccc(N3CCCCCC3)nn2)c1)c1ccccc1 | 1% (active) |
| CCOc1ccc(C(=O)NCCc2sc(-c3ccc(OC)c(OC)c3)nc2C)cc1 | 129% (inactive) |
| CCc1cccc(NC(=O)CSc2ncc3c(n2)-c2cc(Cl)ccc2N(C)S3(=O)=O)c1 | 65% (inactive) |
| CCOc1ccccc1NC(=O)c1ccc(F)c(S(=O)(=O)N2CCN(c3ccc(F)cc3)CC2)c1 | 60% (inactive) |
| O=C1C2=C(Nc3ccccc3SC2c2ccccc2C(F)(F)F)c2ccccc21 (configuration not stated) | 11% (active) |
| CCOc1ccccc1N1CC(c2nc3ccccc3n2CCCCOc2cc(C)ccc2C)CC1=O (configuration not stated) | 43% (inactive) |
| COc1ccc(-n2ncc(C(=O)N3CCc4ccccc4C3)c2C2CCN(C(=O)OC(C)(C)C)CC2)cc1 | 63% (inactive) |
| COc1ccc(OC)c(C2NC(=O)NC(C)=C2C(=O)Nc2ccc(F)cc2)c1 (configuration not stated) | 81% (inactive) |
| CC(=O)Nc1ccc(NC(=O)Cn2c(=O)ccc3cc(S(=O)(=O)N4CCC(C)CC4)ccc32)cc1 | 91% (inactive) |
| Cc1ccc(C(=O)N2CCN(c3ccccc3)CC2)cc1NC(=O)c1nsc2ccccc12 | 73% (inactive) |
| CCOc1ccc(C(=O)N2CCC(c3ccncc3)CC2)cc1 | 78% (inactive) |
